An excerpt weighted towards active compounds, which were near 2.5% of everything screened.
Cruzain inh noDet: blocks cruzain activity in detergent-free assay; P25779; purified cruzain, Z-FR-AMC fluorescence, no detergent; Potency, µM, for the others: max response, negative = inhibition, most hits filed as inhibitors; hit rate 2.3% among 200,000; AID 1476;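 also: plate controls were enzyme without inhibitor for no effect and buffer without enzyme for full effect; nearly all actives have a fitted effect of over 40% in size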
Target sequence (P25779 123-467 limits assumed): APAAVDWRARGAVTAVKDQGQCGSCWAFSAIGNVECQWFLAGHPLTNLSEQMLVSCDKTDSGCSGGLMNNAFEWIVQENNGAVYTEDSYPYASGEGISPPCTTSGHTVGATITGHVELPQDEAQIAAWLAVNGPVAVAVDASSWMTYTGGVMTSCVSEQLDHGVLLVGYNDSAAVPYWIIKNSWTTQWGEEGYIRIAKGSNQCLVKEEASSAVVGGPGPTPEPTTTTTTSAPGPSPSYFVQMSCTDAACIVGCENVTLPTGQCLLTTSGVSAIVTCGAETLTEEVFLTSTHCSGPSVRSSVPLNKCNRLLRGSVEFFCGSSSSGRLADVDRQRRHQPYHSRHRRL
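Purified cruzain at 1.5 nM, pre-incubated 15 min with compound at room temperature in 100 mM sodium acetate pH 5.5, 5 mM DTT, 0.00005% Triton X-100. Reaction started with 2 uM Z-FR-AMC; AMC fluorescence increase over 60 s gives rate.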
Cruzain Triton: inhibitors of Trypanosoma cruzi cruzain with detergent; purified cruzain, Z-FR-AMC fluorescence, 0.01% Triton; Potency, µM, for the others: max response, negative = inhibition, actives largely listed as inhibitors; AID 1478; P25779; hit rate 0.43% among 200,000;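 also: plate controls were neutral wells for no effect and buffer without enzyme for full effect; nearly all actives have a fitted effect of over 40% in size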
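Cruzain (1.5 nM) preincubated 15 min at RT with compound in 100 mM sodium acetate pH 5.5, 5 mM DTT, 0.01% Triton X-100. Reaction started with 2 uM Z-FR-AMC; AMC fluorescence (ex 360/em 450 nm) change over 60 s gave rate.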
* = called active by the depositor. Calls follow the shape of the dose curve; as a rule, active = well fitted curve in the direction sought with a large enough effect; inconclusive = small, poorly fitted or top-dose-only effect, or another doubt; inactive = no such curve, though single readings can be large; an effect the other way counts as inactive or inconclusive. Potency is read from the fitted curve at half-maximal effect.

Results for Cc1c(-c2nsc(NC(=O)c3ccccc3)n2)nnn1-c1ccc(C(F)(F)F)c(Cl)c1 ?
Cruzain inh noDet: 20µM*; Cruzain Triton: -0.6%

What do the screens show for `CCC1CCCCN1C(=O)Cn1c(=O)n(CCCCCC(=O)NCc2ccccc2Cl)c(=O)c2sccc21` (stereo unspecified)?
Cruzain inh noDet: -7.1%; Cruzain Triton: -1.4%

What do the screens show for `CC(=O)Nc1ccc(NC(=O)c2cc(-c3ccc4c(c3)OCCO4)on2)cc1`?
Cruzain inh noDet: -8.3%; Cruzain Triton: -0.2%

What do the screens show for `O=C(CNC(=O)/C(=C\c1ccc(Br)cc1)NC(=O)c1ccccc1)OCc1ccccc1`?
Cruzain inh noDet: inconclusive; Cruzain Triton: 10µM*

What do the screens show for `Cc1c(-c2ccc(Cl)cc2)c(=O)oc2c(CN3CCN(C)CC3)c(O)ccc12`?
Cruzain inh noDet: -13.2%; Cruzain Triton: -2.7%

How did FC(F)(F)c1ccccc1-c1ccc2ncnc(NCc3cccnc3)c2c1 do in these assays?
Cruzain inh noDet: 5.8%; Cruzain Triton: 1.3%

Results for CCOc1ccc(CCNC(=O)Cn2c(-c3cccs3)cc3cc(F)ccc32)cc1OCC ?
Cruzain inh noDet: 15.2%; Cruzain Triton: -3.5%

Results for COC(=O)NNC(=O)CCCOc1ccc(Cl)cc1Cl ?
Cruzain inh noDet: 4.4%; Cruzain Triton: 0.6%

Results for N#C/C(=C\C1=C(N2CCOCC2)C(=C\c2ccc(Cl)cc2)/CC1)C(=O)Nc1ccccc1F ?
Cruzain inh noDet: 10µM*; Cruzain Triton: -8.3%

How did O=C(Nc1ccc(Cl)cc1)c1ccc2c(c1)N(Cc1ccccc1)CCS2 do in these assays?
Cruzain inh noDet: 31.6µM*; Cruzain Triton: -11.3%

Results for Cc1ccc(-c2nnn(CC(=O)N(c3ccccc3F)C(C(=O)NC3CCCC3)c3ccco3)n2)o1 (stereo unspecified) ?
Cruzain inh noDet: 2.9%; Cruzain Triton: 1.1%

Results for O=[N+]([O-])c1cc(C(F)(F)F)ccc1N1CCN(S(=O)(=O)c2ccc3ccccc3c2)CC1 ?
Cruzain inh noDet: 25.1µM*; Cruzain Triton: 0.3%

What do the screens show for `CC(C)(C)C(=O)Cn1c(=O)n(CCCCCC(=O)NCc2ccc3c(c2)OCO3)c(=O)c2sccc21`?
Cruzain inh noDet: 14.3%; Cruzain Triton: -2.5%

What do the screens show for `COc1ccc(Nc2ncnc3c2cnn3-c2ccc(C)cc2)cc1Cl`?
Cruzain inh noDet: 8.2%; Cruzain Triton: 3.8%

What do the screens show for `CC1(C)CC(=O)c2cc(NC(=O)c3ccccc3)c(=O)oc2C1`?
Cruzain inh noDet: -9.9%; Cruzain Triton: -3.4%

Results for COc1cccc(-n2c(SCC(=O)Nc3c(C)cc(C)cc3C)nc3c([nH]c4ccccc43)c2=O)c1 ?
Cruzain inh noDet: -23.6%; Cruzain Triton: -0.9%

How did COc1ccc(S(=O)(=O)N2CCN(c3ccc(C)cc3C)CC2)cc1OC do in these assays?
Cruzain inh noDet: inconclusive; Cruzain Triton: -4.4%

How did CCN(CCO)C[C@H]1CCC[C@H]2CCCC[C@@H]21 do in these assays?
Cruzain inh noDet: -2.7%; Cruzain Triton: -1.6%

Results for Cc1cc(C(F)(F)F)c(C#N)c(SCC(=O)Nc2nc3cc(Br)ccc3s2)n1 ?
Cruzain inh noDet: 20µM*; Cruzain Triton: -9.2%

How did COc1ccccc1NS(=O)(=O)c1ccc(Cl)c(NC(=S)NC(=O)C2CCCC2)c1 do in these assays?
Cruzain inh noDet: inconclusive; Cruzain Triton: -13.2%

How did COC(=O)c1cc(NC(=O)c2cccc(C(F)(F)F)c2)c(=O)oc1C/C=N/OCc1cccc(Cl)c1Cl do in these assays?
Cruzain inh noDet: 0.794µM*; Cruzain Triton: -28.1%

Results for CSCCC(NC(=O)c1ccc([N+](=O)[O-])cc1Cl)C(=O)OCC(=O)N(C)C (stereo unspecified) ?
Cruzain inh noDet: -22.9%; Cruzain Triton: -23.6%

Results for O=C(/C=C/c1cccc([N+](=O)[O-])c1)NC(=S)Nc1cccc(NC(=O)c2ccccc2Cl)c1 ?
Cruzain inh noDet: 6.31µM*; Cruzain Triton: -5.6%

What do the screens show for `CCCCCCn1c(O)c(/C=C2\C=NN=C2c2ccccc2)sc1=S`?
Cruzain inh noDet: 15.8µM*; Cruzain Triton: 2.3%

Results for O=C(NC1CCCCC1)c1ccccc1NC(=S)NC(=O)C1CCC1 ?
Cruzain inh noDet: -11.5%; Cruzain Triton: 1.9%

What do the screens show for `CCOC(=O)c1c(C)oc2nc(C)nc(NCc3cccc(OC)c3)c12`?
Cruzain inh noDet: inconclusive; Cruzain Triton: -6.6%

How did COc1ccccc1-c1nc2c(c(SCc3cc(C)ccc3C)n1)Cc1c(CO)cnc(C)c1O2 do in these assays?
Cruzain inh noDet: inconclusive; Cruzain Triton: -13.9%

Results for CC1(c2ccccc2)CC(C)(C)N2C(=O)C3(C(C#N)=C(N)Oc4cc(O)ccc43)c3cccc1c32 (stereo unspecified) ?
Cruzain inh noDet: 12.3%; Cruzain Triton: -5.7%

How did COc1ccc(/C=C/C(=O)N2CCC(c3nc4ccccc4o3)CC2)cc1OC do in these assays?
Cruzain inh noDet: 1.8%; Cruzain Triton: -6.6%

How did CSc1cccc(NC(=O)C2CCN(S(=O)(=O)c3ccc4c(c3)CCCN4C(=O)C3CCC3)CC2)c1 do in these assays?
Cruzain inh noDet: -29.7%; Cruzain Triton: -1.3%

Results for Cc1cccc(C)c1NCc1nnc(SCC(=O)Nc2nc(-c3ccccc3)cs2)n1-c1ccccc1 ?
Cruzain inh noDet: inconclusive; Cruzain Triton: -1.0%

What do the screens show for `Cc1cc(N2C(=O)C(O)=C(C(=O)c3ccc(C)o3)C2c2cccs2)no1` (stereo unspecified)?
Cruzain inh noDet: -8.1%; Cruzain Triton: 3.2%

Results for Cc1sc2nc(SCC(=O)NCc3ccco3)n(-c3ccccc3)c(=O)c2c1C ?
Cruzain inh noDet: -9.5%; Cruzain Triton: 3.2%

Results for COc1ccc(C)cc1NC(=O)C(CCSC)NS(=O)(=O)c1ccc2c(c1)oc(=O)n2C (stereo unspecified) ?
Cruzain inh noDet: -0.2%; Cruzain Triton: 2.3%

How did CCN(CC)c1ccc(/C=C2\CCC(/C=C(\C#N)C(=O)Nc3ccccc3F)=C2N2CCOCC2)cc1 do in these assays?
Cruzain inh noDet: inconclusive; Cruzain Triton: -1.7%

What do the screens show for `CCC(C)NC(=O)Cn1ncc2c(C)n(Cc3ccc(F)cc3)c(C)c2c1=O` (stereo unspecified)?
Cruzain inh noDet: 10.6%; Cruzain Triton: -3.3%

How did Cc1cccc(NC(=O)Nc2cccs2)c1C do in these assays?
Cruzain inh noDet: -10.3%; Cruzain Triton: -7.6%

What do the screens show for `COc1ccc(OC)c(C2=NNC(=NCc3ccc4c(c3)OCO4)SC2)c1`?
Cruzain inh noDet: 12.6µM*; Cruzain Triton: -8.4%

What do the screens show for `CCNc1ccc(-c2nc(-c3ccco3)no2)cc1[N+](=O)[O-]`?
Cruzain inh noDet: -15.2%; Cruzain Triton: -1.4%

What do the screens show for `CC(C)C[C@H](NC(=O)OC(C)(C)C)c1nnc(SCc2ccccc2)o1`?
Cruzain inh noDet: 11.6%; Cruzain Triton: -2.5%

How did Cc1ccc(-c2nc3c(c(SCC(=O)Nc4cccc(C(=O)O)c4)n2)Cc2cccc(C)c2O3)cc1 do in these assays?
Cruzain inh noDet: -0.9%; Cruzain Triton: -1.3%

What do the screens show for `Cc1ccc(C2CC(c3cccs3)=NN2C(=O)c2ccc(Br)o2)cc1` (stereo unspecified)?
Cruzain inh noDet: 7.94µM*; Cruzain Triton: -9.4%

What do the screens show for `CCCCCCN(CCCCCC)C(=O)Cc1c(-c2ccc(F)cc2)[nH]c2ccccc12`?
Cruzain inh noDet: 31.6µM*; Cruzain Triton: -9.0%

How did O=C(COc1ccccc1)Nc1ccc2c(c1)Cc1cc(NC(=O)COc3ccccc3)ccc1-2 do in these assays?
Cruzain inh noDet: 2.51µM*; Cruzain Triton: 4.1%

What do the screens show for `Cn1cc(/C=C(\C#N)C(=O)Nc2ncc(Cc3cccc(Cl)c3)s2)c2ccccc21`?
Cruzain inh noDet: 7.94µM*; Cruzain Triton: -6.3%

How did COc1ccccc1NC(=O)NCc1ccc2c(c1)OCO2 do in these assays?
Cruzain inh noDet: 3.7%; Cruzain Triton: 1.7%

Compound activity (PubChem)
